High-throughput results (PubChem BioAssay)
TDP1 cell CPT – DT40-hTDP1 cell growth loss with CPT; 420,000 compounds, 12% hits; AID 686979; chicken DT40 Tdp1-/-;hTDP1 cells + 20 nM CPT, ATP luminescence, 48 h; Potency, µM (titrated, usually from 46.2 µM), inactives show at the top dose activity change, negative = growth inhibition, usual class: inhibitors; further: on the % scale 0 is the no-effect control and ±100 the full control effect; nearly all actives have a fitted effect of over 55% in size
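Chicken DT40 Tdp1-/- cells stably complemented with human TDP1 were seeded at 400 cells/well in medium containing 20 nM camptothecin, exposed to pin-transferred compounds, and grown at 37 °C for at least 48 hr. Viability was read as ATP luminescence.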
DT40 TDP1 no CPT – qHTS for Inhibitors of human tyrosyl-DNA phosphodiesterase 1 (TDP1): qHTS in cells in absence of CPT | DT40 Tdp1-/- hTDP1 cells, no CPT, ATP luminescence, 48 h | Potency, µM (highest dose often 46.2 µM), for the others: top-dose activity change, negative = growth inhibition, actives largely listed as inhibitors | 420,000 compounds, 15% hits | AID 686978, 2013; further: on the % scale 0 is the no-effect control and ±100 the full control effect; nearly all actives have a fitted effect of over 55% in size
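Cells were dispensed at 400 per well, compounds added by pin tool, plates incubated ≥48 hr at 37 °C, then CellTiter-Glo added for 30 min at room temperature before luminescence reading. Line: DT40 Tdp1-/- complemented with hTDP1; camptothecin omitted.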
S2 tox – cell viability loss in ATXN counter-screen; 400,000 compounds, 0.49% hits; S2 cells (HEK-293 line with an ATXN2-luciferase reporter) viability, CellTiter-Fluor protease fluorescence, 24 h; Potency, µM (titrated, usually from 56.7 µM), hits mostly cytotoxic; further: nearly all actives have a fitted effect of over 40% in size
TGFb inhibitor – inhibitors of TGF-b signaling. HepG2 CAGA-GFP TGF-b/SMAD3 reporter, GFP fluorescence, 18 h; TGF-beta stimulated, 500 pg/mL final. Potency, µM (highest dose often 46.1 µM), inactives show at the highest dose activity, negative = inhibition, most hits filed as inhibitors. 410,000 compounds, 1.2% hits; further: on the % scale 0 is the no-effect control and ±100 the full control effect; nearly all actives have a fitted effect of over 65% in size
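Inhibition of TGF-beta-driven CAGA-GFP reporter expression in HEPG2 cells is measured by cellular GFP fluorescence after 18 h stimulation with 500 pg/mL recombinant TGF-beta in 1% FBS medium at 37 degrees C.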
ATXN2 expr inh – ATXN2 expression inhibition | HEK-293 ATXN2-luciferase reporter, luminescence, 24 h | Potency, µM (highest dose often 57 µM), for the others: top-dose activity change, negative = inhibition, most hits filed as inhibitors | 360,000 compounds, 0.72% hits; further: on the % scale 0 is the no-effect control and ±100 the full control effect; nearly all actives have a fitted effect of over 55% in size
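ATXN2-luciferase reporter cells (luciferase flanked by upstream and downstream ATXN2 gene portions) were treated 24 h at 37 °C with compounds at up to 57 uM. SteadyGlo luminescence gave expression; GF-AFC fluorescence gave viability.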
HepG2 tox – HepG2 cytotoxicity, counter-screen for TGF-b inhibitors; Potency, µM (highest dose often 46.1 µM), for inactives: at the top dose activity change, negative = cytotoxicity, actives largely listed as cytotoxic; HepG2 CAGA-GFP viability, ATP luminescence, 18 h; 410,000 compounds, 0.76% hits; AID 588856
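HepG2 CAGA-GFP cells (1000/well, DMEM with 1% FBS) received compound, then TGF-beta at 500 pg/mL final, and were incubated 18 hours at 37 degrees C. Viability was read by CellTiter-Glo luminescence. Media-only wells were set as complete cell-killing and DMSO as no toxicity.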
* = called active by the depositor; i = inactive; ? = inconclusive; nt = no result given; [ ] = another dose, or the depositor's remark. Compounds with a hit are over-represented: about 17% of the library has one in this group of screens. The call rests on the fitted dose curve; in most records, active means well fitted curve in the direction sought with a large enough effect; inconclusive means small, poorly fitted or top-dose-only effect, or another doubt; inactive means no such curve, though single readings can be large; an effect the other way counts as inactive or inconclusive. Potency means the concentration at half of the fitted maximal effect.

SMILES	TDP1 cell CPT	DT40 TDP1 no CPT	S2 tox	TGFb inhibitor	ATXN2 expr inh	HepG2 tox
CCOC(=O)C(C(=O)OCC)C(Nc1ccc(Br)cc1)c1ccccc1 (stereo unspecified)	29.1µM*	?	i	?	-24.8%	11.2µM*
CCCCN(CC)CCNc1ncnc2onc(-c3ccc(Cl)cc3)c12	-20.6%	-18.9%	i	4.8%	-1.6%	-2.6%
C#CCOc1ccc(C2C(C(=O)OC)=C(C)NC3=C2C(=O)c2ccccc23)cc1OCC (stereo unspecified)	?	?	?	5.9%	-22.6%	6.4%
COc1ccc2c(CNC3CCC(C)CC3)c(C(=O)O)n(Cc3ccc(F)cc3)c2c1 (stereo unspecified)	?	16.4µM*	?	?	-12.8%	-48.2%
CCn1cc(C(=O)NCc2ccc(F)cc2)c(=O)c2cc(S(=O)(=O)N(C)C)ccc21	-25.0%	?	i	-12.0%	-2.8%	-12.3%
Cc1ccc2oc(-c3cccc(NC(=O)COc4ccc(Cl)cc4C)c3C)nc2c1	-0.4%	-19.2%	nt	-10.8%	nt	1.5%
Cc1oc(-c2ccc(C(=O)Nc3cccc(C(F)(F)F)c3)cc2)nc1CSc1ccccc1	23.1µM*	16.4µM*	nt	?	nt	-28.1%
O=C(CC(=O)c1cccs1)c1ccncc1	20.6µM*	29.1µM*	i	-3.1%	21.4%	-2.6%
Cc1ccc(/C=N/Nc2nncn2N)cc1	?	-12.8%	i	11.2µM*	-11.7%	i
Cc1ccc(CNC(=O)C(C(=O)NCc2ccc(C)o2)c2ncc(C(F)(F)F)cc2Cl)o1	-11.4%	-15.5%	i	-12.6%	-7.1%	-18.9%
COc1cccc(C(=O)Nc2ccc3nc(SCCOc4ccccc4)sc3c2)c1	?	?	i	-7.3%	-2.8%	-1.0%
COc1ccc(NS(=O)(=O)c2ccc(Cl)c(NC(=O)c3ccccc3F)c2)cc1	?	?	i	?	1.5%	-10.4%
COc1ccc(S(=O)(=O)N2CCC(C(=O)NCCOc3ccccc3F)CC2)cc1OC	-6.6%	-28.8%	i	-2.9%	-10.0%	5.4%
CC1(O)CC(c2ccc(Cl)cc2)=NN1C(=O)c1ccc(Cl)cc1 (stereo unspecified)	10.3µM*	16.4µM*	i	10µM*	nt	-41.0%
Cc1ccc2nc(Cl)c(/C=N/n3c(C)nnc3C)cc2c1	?	20.6µM*	?	10.2%	60.7%	-11.2%
C[C@@]12C(=O)N(CC3CCCO3)CC(=O)N1[C@H]1c3cc(Cl)ccc3OC[C@@H]1[C@@H]2c1ccccc1 (stereo partly specified)	23.1µM*	14.6µM*	i	3.8%	5.3%	-9.5%
CN(C(=O)COC(=O)c1cc([N+](=O)[O-])ccc1N1CCCC1)C1CCS(=O)(=O)C1 (stereo unspecified)	13.8%	-8.4%	i	-0.8%	11.5%	-3.9%
O=C(CCc1nnc2n(Cc3ccc(F)cc3)c(=O)c3ccccc3n12)NCCN1CCOCC1	-29.5%	-7.4%	i	?	-7.1%	-13.1%
Cc1nc([N+](=O)[O-])c(Sc2nc3ccccc3n2C)n1Cc1ccccc1	?	5.17µM*	i	?	-5.7%	-130.7%
Cc1ccc(-c2nc3ccc(Cl)cn3c2Cc2cccc(Cl)c2)cc1	?	16.4µM*	?	?	37.4%	-1.6%
COc1ccc(Cn2c(C3CC3)nc3ccc(NC(=O)C4CC4)cc3c2=O)cc1	-24.1%	?	i	-0.2%	103.5%	-8.3%
Clc1ccc(-c2cc(-c3ccccc3)on2)cc1	-24.2%	-8.1%	i	-1.5%	54.7%	-12.1%
CC(C)NC(=O)N(C)C[C@H]1Oc2ccc(NC(=O)CCN3CCOCC3)cc2C(=O)N([C@H](C)CO)C[C@@H]1C	-19.4%	-19.8%	i	-3.5%	4.7%	0.8%
